The values that follow come from ChEMBL document CHEMBL3988442, “University of Dundee, Small-Polar-MMV Screening Library” (2021).

For part of these data: Entries with a potency or affinity are not part of this list.

Common to all, as to set-up: scale not given: direction of the effect not stated beside the values
Assay [1] has as its target Protein translocase subunit SecA (Escherichia coli (strain K12)) (UniProt P10408). Kind of assay: Assay to Identify E. coli SecA ATPase Inhibitors. The note with it: 30 µM. It is filed as functional.
In assay [2] the target is T1, Ubiquitin-activating enzyme e1, putative (Leishmania donovani (strain BPK282A1)) (UniProt E9BSI1).
T1 sequence (whole entry): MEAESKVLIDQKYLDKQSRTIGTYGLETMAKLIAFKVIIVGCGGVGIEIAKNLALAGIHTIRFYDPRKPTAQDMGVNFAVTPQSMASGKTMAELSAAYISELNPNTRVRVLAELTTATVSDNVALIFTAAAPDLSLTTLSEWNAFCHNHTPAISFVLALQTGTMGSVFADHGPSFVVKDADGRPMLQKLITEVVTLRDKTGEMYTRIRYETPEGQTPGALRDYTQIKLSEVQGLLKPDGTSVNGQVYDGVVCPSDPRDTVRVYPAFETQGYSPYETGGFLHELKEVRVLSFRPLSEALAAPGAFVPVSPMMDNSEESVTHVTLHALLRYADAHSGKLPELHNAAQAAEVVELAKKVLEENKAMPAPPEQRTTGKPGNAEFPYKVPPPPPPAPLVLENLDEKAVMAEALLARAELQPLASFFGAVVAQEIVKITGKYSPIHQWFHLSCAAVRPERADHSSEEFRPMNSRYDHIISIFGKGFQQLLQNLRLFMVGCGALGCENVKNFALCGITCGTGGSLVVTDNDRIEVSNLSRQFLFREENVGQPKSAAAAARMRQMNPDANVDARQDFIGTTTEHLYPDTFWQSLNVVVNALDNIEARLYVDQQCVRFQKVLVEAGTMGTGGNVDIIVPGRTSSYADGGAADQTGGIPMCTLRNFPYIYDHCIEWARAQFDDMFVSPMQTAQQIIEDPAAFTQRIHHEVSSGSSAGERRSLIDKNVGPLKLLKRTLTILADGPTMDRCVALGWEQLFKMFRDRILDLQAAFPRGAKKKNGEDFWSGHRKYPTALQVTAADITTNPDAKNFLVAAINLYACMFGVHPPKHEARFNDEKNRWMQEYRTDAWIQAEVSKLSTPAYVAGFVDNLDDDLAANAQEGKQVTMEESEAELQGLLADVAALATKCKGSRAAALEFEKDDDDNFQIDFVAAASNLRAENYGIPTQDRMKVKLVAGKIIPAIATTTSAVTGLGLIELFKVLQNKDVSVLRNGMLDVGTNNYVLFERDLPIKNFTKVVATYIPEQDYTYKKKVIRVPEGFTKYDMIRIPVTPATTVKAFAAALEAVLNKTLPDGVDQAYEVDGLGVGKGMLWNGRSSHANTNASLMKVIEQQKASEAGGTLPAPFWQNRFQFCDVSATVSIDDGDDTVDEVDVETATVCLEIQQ
Kind of assay: Leishmania donovani Ubiquitin Activating Enzyme (LdE1). It is filed as functional. The note with it: 30 µM.

Assay [3] concerns the target AMP-activated protein kinase, AMPK (Homo sapiens) (UniProt P54646+O43741+P54619+Q9UGJ0+Q9Y478+Q13131+Q9UGI9). Description: AMP-dependent Kinase enzyme assay. An in vitro enzyme assay that detects ADP turnover that is directly proportional to AMPK activity. This uses naive AMPK that is activated during the assay with MK-8722. It counts as functional. The note with it: 30 µM.

For assay [4], the target named is Sialic acid-binding Ig-like lectin 9 (Homo sapiens) (UniProt Q9Y336). Kind of assay: Hs-Siglec9 ALPHAscreen SOP 20170721. The note with it: 10 µM.
Another assay relates to Trypanosoma cruzi. Kind of assay: Trypanosoma cruzi phosphomannomutase and mannose-1-phosphate guanylyltransferase assay. It is filed as functional. The note with it: 10 µM.
Assay [5] concerns the target T2, Arginase-2, mitochondrial (Homo sapiens) (UniProt P78540).
T2 sequence (whole entry): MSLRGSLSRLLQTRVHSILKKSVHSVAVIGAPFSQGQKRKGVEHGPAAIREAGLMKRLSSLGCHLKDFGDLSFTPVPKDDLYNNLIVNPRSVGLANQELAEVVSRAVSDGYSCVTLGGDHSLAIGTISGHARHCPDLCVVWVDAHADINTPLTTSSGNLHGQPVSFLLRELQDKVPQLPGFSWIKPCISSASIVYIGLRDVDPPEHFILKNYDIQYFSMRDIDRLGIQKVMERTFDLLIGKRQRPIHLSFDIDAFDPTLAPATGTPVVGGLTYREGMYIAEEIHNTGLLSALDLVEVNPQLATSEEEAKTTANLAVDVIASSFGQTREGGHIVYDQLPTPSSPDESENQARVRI
Description: in vitro enzyme assay to detect the production of urea directly proportional to the activity of Arginase II. Also: in the data most compounds retested in dose-response had high values. It counts as functional. The note with it: 33.3 µM.

For assay [6], the target named is T3, Proteasome subunit beta (Trypanosoma cruzi) (UniProt O96673).
T3 sequence (whole entry): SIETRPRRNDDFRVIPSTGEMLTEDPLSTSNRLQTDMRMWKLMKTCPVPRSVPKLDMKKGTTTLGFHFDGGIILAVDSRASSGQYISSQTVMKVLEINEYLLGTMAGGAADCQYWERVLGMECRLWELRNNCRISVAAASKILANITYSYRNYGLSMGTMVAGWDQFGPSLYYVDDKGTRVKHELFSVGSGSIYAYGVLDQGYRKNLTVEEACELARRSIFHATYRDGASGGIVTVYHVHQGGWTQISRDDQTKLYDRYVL
Kind of assay: Trypanosoma cruzi proteasome chymotrypsin-like activity (TcProtChymo) assay. Also: in the data most compounds retested in dose-response had high values. It is filed as functional. The note with it: 9.37 µM.

For the next assay, the species on record is Homo sapiens. Kind of assay: To identify inhibition of the IFN signalling (Jak-Stat) pathway via expression of an eGFP reporter gene under the control of an IFN-stimulated response element (ISRE) containing MxA promoter. It is filed as functional. The note with it: 30 µM.
Assay [7] addresses T4, Tyrosyl-tRNA synthetase, putative (Trypanosoma cruzi (strain CL Brener)) (UniProt Q4DSP6).
T4 sequence (whole entry): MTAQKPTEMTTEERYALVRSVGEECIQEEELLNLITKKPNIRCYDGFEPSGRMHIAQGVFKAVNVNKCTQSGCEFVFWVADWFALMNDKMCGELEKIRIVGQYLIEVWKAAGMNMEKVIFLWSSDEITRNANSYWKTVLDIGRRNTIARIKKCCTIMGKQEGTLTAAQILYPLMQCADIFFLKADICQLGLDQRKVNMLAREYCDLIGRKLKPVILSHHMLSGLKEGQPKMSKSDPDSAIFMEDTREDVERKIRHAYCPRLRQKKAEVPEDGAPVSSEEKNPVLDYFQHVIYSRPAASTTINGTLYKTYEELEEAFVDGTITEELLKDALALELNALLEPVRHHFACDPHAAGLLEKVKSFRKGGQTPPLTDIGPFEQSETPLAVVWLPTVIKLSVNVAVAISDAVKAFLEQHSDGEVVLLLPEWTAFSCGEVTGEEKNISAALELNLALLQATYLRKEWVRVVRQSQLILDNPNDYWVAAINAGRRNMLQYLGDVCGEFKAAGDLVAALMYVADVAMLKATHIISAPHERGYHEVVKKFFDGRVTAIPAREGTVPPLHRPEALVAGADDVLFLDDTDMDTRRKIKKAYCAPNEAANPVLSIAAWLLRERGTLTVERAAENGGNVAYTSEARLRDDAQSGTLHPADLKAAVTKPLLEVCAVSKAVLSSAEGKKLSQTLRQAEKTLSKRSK
Kind of assay: Trypanosoma cruzi tyrosyl tRNA synthetase (TcYRS) _High Tyrosine SOP. Also: in the data most compounds retested in dose-response had high values. It counts as functional. The note with it: 30 µM.

In assay [8] the target is T4, Tyrosyl-tRNA synthetase, putative (Trypanosoma cruzi (strain CL Brener)). Description: Trypanosoma cruzi tyrosyl tRNA synthetase (TcYRS) SOP. It counts as functional. The note with it: 30 µM.
Assay [9] addresses Chromo domain-containing protein 1 (Saccharomyces cerevisiae (strain ATCC 204508 / S288c) (Baker's yeast)) (UniProt P32657). Description: ScCHD-1 Enzyme Inhibition Assay. Also: in the data most compounds retested in dose-response had high values. The note with it: 30 µM. It is filed as functional.

Chain of Chromo domain-containing protein 1 (Saccharomyces cerevisiae (strain ATCC 204508 / S288c) (Baker's yeast)) (P32657 whole entry, the tested form may be a part): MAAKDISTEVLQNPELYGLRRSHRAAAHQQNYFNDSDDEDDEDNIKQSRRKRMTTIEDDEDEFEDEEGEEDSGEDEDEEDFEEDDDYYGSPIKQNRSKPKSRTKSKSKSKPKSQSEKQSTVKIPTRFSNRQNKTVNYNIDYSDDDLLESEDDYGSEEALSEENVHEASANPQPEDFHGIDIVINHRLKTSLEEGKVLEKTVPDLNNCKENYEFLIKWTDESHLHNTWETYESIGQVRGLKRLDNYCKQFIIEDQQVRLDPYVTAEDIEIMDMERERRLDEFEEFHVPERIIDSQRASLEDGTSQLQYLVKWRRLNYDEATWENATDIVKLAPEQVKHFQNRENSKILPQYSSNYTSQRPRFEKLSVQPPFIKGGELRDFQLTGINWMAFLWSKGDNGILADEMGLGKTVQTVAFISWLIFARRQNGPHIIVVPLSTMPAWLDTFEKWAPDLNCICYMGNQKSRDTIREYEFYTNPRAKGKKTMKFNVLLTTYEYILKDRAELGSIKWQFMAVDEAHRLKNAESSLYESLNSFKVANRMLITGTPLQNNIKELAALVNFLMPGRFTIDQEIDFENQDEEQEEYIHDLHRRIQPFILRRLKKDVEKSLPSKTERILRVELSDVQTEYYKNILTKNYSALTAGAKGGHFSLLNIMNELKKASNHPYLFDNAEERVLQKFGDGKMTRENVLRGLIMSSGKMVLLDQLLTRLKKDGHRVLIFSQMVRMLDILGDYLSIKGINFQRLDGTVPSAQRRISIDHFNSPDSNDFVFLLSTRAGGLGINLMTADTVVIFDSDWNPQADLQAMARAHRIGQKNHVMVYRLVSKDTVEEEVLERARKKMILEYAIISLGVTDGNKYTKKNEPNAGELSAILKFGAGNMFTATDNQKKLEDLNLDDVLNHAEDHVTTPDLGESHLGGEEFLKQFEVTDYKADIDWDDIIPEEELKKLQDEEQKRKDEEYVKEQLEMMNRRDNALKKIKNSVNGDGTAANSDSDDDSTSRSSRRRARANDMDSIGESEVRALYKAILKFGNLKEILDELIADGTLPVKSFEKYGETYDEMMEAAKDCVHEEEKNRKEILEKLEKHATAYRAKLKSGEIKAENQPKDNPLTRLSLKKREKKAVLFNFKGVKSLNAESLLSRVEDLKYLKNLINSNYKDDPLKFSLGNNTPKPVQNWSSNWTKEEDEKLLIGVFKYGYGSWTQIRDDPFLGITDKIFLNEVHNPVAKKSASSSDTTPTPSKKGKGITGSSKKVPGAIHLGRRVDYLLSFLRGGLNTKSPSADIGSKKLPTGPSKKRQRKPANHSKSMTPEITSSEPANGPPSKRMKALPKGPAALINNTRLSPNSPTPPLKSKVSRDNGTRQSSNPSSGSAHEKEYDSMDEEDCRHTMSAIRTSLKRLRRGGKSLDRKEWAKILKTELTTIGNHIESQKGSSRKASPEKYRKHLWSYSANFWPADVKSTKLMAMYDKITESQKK
Chain of Protein translocase subunit SecA (Escherichia coli (strain K12)) (P10408 whole entry): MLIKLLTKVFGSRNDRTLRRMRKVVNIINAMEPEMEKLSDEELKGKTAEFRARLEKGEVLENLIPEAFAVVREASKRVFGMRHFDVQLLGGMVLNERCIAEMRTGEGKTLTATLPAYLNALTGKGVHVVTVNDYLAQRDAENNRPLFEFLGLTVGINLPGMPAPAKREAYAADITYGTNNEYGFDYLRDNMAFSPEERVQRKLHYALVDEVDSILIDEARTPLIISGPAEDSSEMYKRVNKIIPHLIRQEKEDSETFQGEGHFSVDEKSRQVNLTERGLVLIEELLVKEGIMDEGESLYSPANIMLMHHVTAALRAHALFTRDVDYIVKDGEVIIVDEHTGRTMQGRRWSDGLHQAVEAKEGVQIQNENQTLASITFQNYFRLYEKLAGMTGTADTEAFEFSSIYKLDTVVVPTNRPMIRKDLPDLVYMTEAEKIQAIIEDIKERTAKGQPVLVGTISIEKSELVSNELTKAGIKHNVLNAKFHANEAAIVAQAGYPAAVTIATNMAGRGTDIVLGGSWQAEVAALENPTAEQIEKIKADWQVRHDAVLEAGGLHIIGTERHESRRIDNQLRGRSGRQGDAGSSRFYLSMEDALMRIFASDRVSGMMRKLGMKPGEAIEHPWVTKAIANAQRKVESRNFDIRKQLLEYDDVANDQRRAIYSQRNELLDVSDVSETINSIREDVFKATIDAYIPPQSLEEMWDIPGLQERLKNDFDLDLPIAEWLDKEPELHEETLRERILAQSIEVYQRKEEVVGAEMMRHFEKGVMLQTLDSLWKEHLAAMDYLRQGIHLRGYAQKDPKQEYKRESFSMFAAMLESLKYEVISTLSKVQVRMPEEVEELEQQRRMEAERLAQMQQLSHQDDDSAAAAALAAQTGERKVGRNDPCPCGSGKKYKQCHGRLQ
Chain of Sialic acid-binding Ig-like lectin 9 (Homo sapiens) (Q9Y336 whole entry): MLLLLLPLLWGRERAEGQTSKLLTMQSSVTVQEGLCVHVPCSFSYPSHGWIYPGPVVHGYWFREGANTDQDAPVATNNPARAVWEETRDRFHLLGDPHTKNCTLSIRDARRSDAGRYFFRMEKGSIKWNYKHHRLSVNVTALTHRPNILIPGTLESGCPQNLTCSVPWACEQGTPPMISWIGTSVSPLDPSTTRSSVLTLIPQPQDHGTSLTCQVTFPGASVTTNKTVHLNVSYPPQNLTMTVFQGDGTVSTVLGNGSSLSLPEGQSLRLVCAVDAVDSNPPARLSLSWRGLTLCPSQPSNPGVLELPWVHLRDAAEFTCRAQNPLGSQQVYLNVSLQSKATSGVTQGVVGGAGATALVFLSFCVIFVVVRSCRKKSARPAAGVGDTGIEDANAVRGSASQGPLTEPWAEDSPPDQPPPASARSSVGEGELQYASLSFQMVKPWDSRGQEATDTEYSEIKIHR

As to `CC(C)(CNC(=O)OC(C)(C)C)NC(=O)C1CC(=O)N(C2CC2)C1` (centres undefined), the Percent Effect in [1] was -7.68%; in assay [2] it was -2.7%; in assay [3] it was -1.58%; in assay [4] it was -8.17%; in the assay with Trypanosoma cruzi it was -8.11%; in assay [5], -1.24%. Moreover, the Percent Effect in assay [6] was 7.3%; in the assay listed under Homo sapiens it was 20.6%; in [7], -2.15%; in assay [8], 3.7%; in assay [9], -4.06%.

Take `CN(C)C(=O)COCc1cncc2c1CCN(Cc1cnn(C)c1)C2`: the Percent Effect in [1] was -4.54%; in assay [2] it was 10.4%; in assay [3], 1.37%; in assay [4] it was 20%; in the assay with Trypanosoma cruzi, 0.0983%; in [5], -6.9%. Moreover, the Percent Effect in [6] is 11.8%; in the assay listed under Homo sapiens, 10.6%; in assay [7], 3.23%; in [8], 8.64%; in assay [9], -2.53%.

Turning to `CCC(CC)c1cc(CNC(=O)N2CCOC(C)C2)on1` (centres undefined), the Percent Effect is -3.56% in [1]; -2.7% in assay [2]; -0.766% in assay [3]; -6.02% in assay [4]; -1.86% in the assay on Trypanosoma cruzi; 2.23% in [5]. In addition, the Percent Effect is -2.66% in assay [6]; 3.72% in the assay filed under Homo sapiens; 3.23% in assay [7]; 1.24% in assay [8]; 0.0369% in assay [9].

On to `Cc1noc(C)c1CNC(=O)N1CCC(C(O)c2ccccc2)CC1` (centres undefined), for which the Percent Effect was -4.23% in [1]; 11% in [2]; -3.81% in assay [3]; 6.33% in [4]; 7.54% in the assay on Trypanosoma cruzi; -4.79% in assay [5]. Moreover, the Percent Effect in assay [6] was -1.8%; in the assay filed under Homo sapiens, 11.9%; in assay [7], 2.08%; in [8], 13.6%; in [9], -3.08%.

On to `Cc1ccc(-c2nc(CNC3CCc4ncnn4C3)co2)c(C)c1` (centres undefined), for which the Percent Effect in [1] was -7.34%; in assay [2], -41.6%; in assay [3], -3.33%; in [4], 17.9%; in the assay with Trypanosoma cruzi, 6.18%; in assay [5], 0%. In addition, the Percent Effect worked out at 7.09% in assay [6]; 9.71% in the assay filed under Homo sapiens; 10.7% in assay [7]; 19.5% in assay [8]; 80.3% in assay [9].

For the molecule `Cc1nc(COCc2cnc3n2CCN(CC2CCC2)C3C)cs1` (centres undefined), the Percent Effect in assay [1] is -1.98%; in [2], -2.67%; in [3], -6.08%; in assay [4], 4.28%; in the assay with Trypanosoma cruzi it was 8.11%; in assay [5], -56.8%. In addition, the Percent Effect in assay [6] is 12.7%; in the assay filed under Homo sapiens, -20.7%; in assay [7] it was -1.04%; in assay [8] it was 7.5%; in [9] it was -4.06%.

For `Cc1ccc(-n2nnc(CC(=O)N3CCSCC3)c2C)cc1`, the Percent Effect in assay [1] was -3.7%; in [2] it was 20.8%; in assay [3] it was -1.3%; in assay [4] it was 11.8%; with Trypanosoma cruzi it was 3.83%; in [5] it was -5.52%. Also, the Percent Effect in assay [6] is 11.2%; in the assay listed under Homo sapiens, -2.27%; in assay [7], 5.38%; in [8], 21%; in [9] it was -9.71%.

With `CC(C)N(C)Cc1cn2c(n1)CN(Cc1ccsc1)CC2`, the Percent Effect in [1] is 5.48%; in assay [2], 11%; in [3], 1.28%; in [4] it was 6.24%; with Trypanosoma cruzi it was -5.56%; in [5], -3.19%. The Percent Effect in assay [6] amounted to 9.33%; in the assay listed under Homo sapiens it was 18.4%; in assay [7] it was 7.29%; in assay [8], 8.64%; in [9], 2.73%.

`Cc1cc(C)cc(N(C)S(=O)(=O)c2cc(C(=O)O)cs2)c1`: the Percent Effect was -3.42% in [1]; 5.41% in assay [2]; -10.8% in assay [3]; 15.8% in assay [4]; 5.57% in the assay on Trypanosoma cruzi; -5.21% in assay [5]. For the same molecule, the Percent Effect in [6] was 0%; in the assay listed under Homo sapiens, 12.5%; in assay [7] it was -1.48%; in assay [8] it was 3.7%; in [9], -4.94%.
